Inconclusive results are not listed. The source made the active and inactive calls. Unless noted, calls follow the shape of the dose curve; as a rule, active = well fitted curve in the direction sought with a large enough effect in the repeat runs; inconclusive = weak or mixed curves; inactive = no such curve, though single readings can be large; an effect the other way counts as inactive or inconclusive.
Key:
[1] = qHTS assay to identify small molecule antagonists of the estrogen receptor alpha (ER-alpha) signaling pathway using the BG1 cell line in the presence of 0.1 nM 17-beta-estradiol - cell viability counter screen (AID 1259241); also: nearly all actives have a fitted effect of over 40% in size
Summary of the method: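 Viability in VM7Luc4E2 cells after 22 hr compound exposure under 0.1 nM 17beta-estradiol stimulation, by CellTiter-Fluor.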

[2] = molecular target: Androgen receptor (Homo sapiens) (UniProt P10275); test: qHTS assay to identify small molecule antagonists of the androgen receptor (AR) signaling pathway using the MDA cell line in the presence of 0.5 nM R1881 (AID 1259243); also: nearly all actives have a fitted effect of over 50% in size
Summary of the method: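 Antagonist mode quantitative HTS in MDA-kb2 MMTV-luciferase cells, agonist R1881 at 0.5 nM final, 16 hr exposure at 37C and 0% CO2, luminescent detection.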

[3] = molecular target: Estrogen receptor (Homo sapiens) (UniProt P03372); test: qHTS assay to identify small molecule antagonists of the estrogen receptor alpha (ER-alpha) signaling pathway using the BG1 cell line in the presence of 0.1 nM 17-beta-estradiol (AID 1259244); also: nearly all actives have a fitted effect of over 50% in size
Summary of the method: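 Reporter is a stably transfected luciferase under four estrogen responsive elements in VM7Luc4E2 cells expressing native full-length ER-alpha; inhibition of 0.1 nM (final) 17beta-estradiol-driven signal over 22 h is read by luminescence.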

[4] = qHTS assay to identify small molecule HDAC inhibitors (AID 1259364);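 also: wild-type HCT-116 cells with endogenous class I/II HDAC activity; top concentration of the series differs between compounds; nearly all actives have a fitted effect of over 45% in size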
Summary of the method: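 Quantitative high-throughput format: overnight-seeded HCT-116 cells got compounds for 2 hr at 37C; HDAC-Glo I/II reagent added, 30 min RT, luminescence measured.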

[5] = qHTS assay to identify small molecule HDAC inhibitors - cell viability counter screen (AID 1259365); also: series mostly up to about 92 µM; nearly all actives have a fitted effect of over 50% in size
Summary of the method: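 Cytotoxicity was gauged in wild-type HCT-116 cells after a brief 2hr treatment with DMSO-dissolved compounds at 37C and 5% CO2, using CellTiter-Glo luminescence developed for 30min at room temperature.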

[6] = qHTS assay to identify small molecule agonists of the sonic hedgehog signaling (Shh) pathway - cell viability counter screen (AID 1259366); also: nearly all actives have a fitted effect of over 50% in size
Summary of the method: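 Stable Gli1-Luc NIH/3T3 clone, 2,000 cells/well. Compound exposure 24hr at 37C. Read-out: CellTiter-Fluor fluorescence.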

[7] = qHTS assay to identify small molecule antagonists of the sonic hedgehog signaling (Shh) pathway - cell viability counter screen (AID 1259367); also: nearly all actives have a fitted effect of over 55% in size
Summary of the method: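 CellTiter-Fluor signal in conditioned medium-stimulated 3T3 Gli1-Luc cells, 23 hr compound exposure, 37C.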

[8] = qHTS assay to identify small molecule agonists of the sonic hedgehog signaling (Shh) pathway (AID 1259368; calls by dose curve;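 also: NIH/3T3-derived 3T3Gli1-Luc cells carrying a stable Gli1-driven firefly luciferase reporter; series mostly up to about 92 µM; nearly all actives have a fitted effect of over 15% in size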)
Summary of the method: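 Quantitative high-throughput format using a Gli1-driven firefly luciferase reporter line derived from NIH/3T3 cells. After a 24 hr compound treatment at 37 C and 5% CO2, luminescence reported Gli1 response element activity.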

[9] = qHTS assay to identify small molecule antagonists of the sonic hedgehog signaling (Shh) pathway (AID 1259369; calls by dose curve; also: nearly all actives have a fitted effect of over 45% in size)
Summary of the method: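 Stable Gli1-Luc reporter NIH/3T3 clone; quantitative HTS in stimulated mode with conditioned medium. Luminescence measured after 24hr compound treatment at 37 C.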

[10] = molecular target: Estrogen receptor beta (Homo sapiens) (UniProt Q92731); test: qHTS assay to identify small molecule agonists of the estrogen receptor beta (ER-beta) signaling pathway (AID 1259377; active = well fitted activation curve with a large enough effect in the signal ratio in the repeat runs, not every such curve was filed as active; the % refers to the signal ratio)
Summary of the method: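 Measured by fluorescence intensity from a B/G FRET beta-lactamase substrate (2 h, room temperature) in ER-beta-UAS-bla HEK293T cells treated with DMSO-dissolved compounds for 16 hr at 37C and 5% CO2.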

[11] = molecular target: Estrogen receptor beta (Homo sapiens) (UniProt Q92731); test: qHTS assay to identify small molecule antagonists of the estrogen receptor beta (ER-beta) signaling pathway (AID 1259378; active = well fitted inhibition curve with a large enough effect in the signal ratio in the repeat runs, not every such curve was filed as active; the % refers to the signal ratio)
Summary of the method: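 Antagonist mode: compounds added to beta-lactamase reporter HEK293T ER-beta-UAS cells stimulated with E2 (1nM final), 16 hr at 37C. LiveBLAzer B/G FRET substrate, 2 hours room temperature, fluorescence read-out.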

[12] = qHTS assay to identify small molecule agonists of the androgen receptor (AR) signaling pathway in the presence of an antagonist - cell viability counter screen (AID 1259379);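 also: MDA-kb2 human breast cancer cells carrying an MMTV luciferase reporter; series mostly up to about 92 µM; nearly all actives have a fitted effect of over 25% in size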
Summary of the method: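 Nilutamide-containing (3.0uM final) MDA-kb2 cultures, 3,000 cells/well, were treated with compounds across 15 concentrations. After 16 hr at 37C with no CO2, cell viability was determined by CellTiter-Fluor fluorescence in the luciferase assay wells.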

[13] = qHTS assay to identify small molecule agonists of the estrogen receptor beta (ER-beta) signaling pathway - cell viability counter screen (AID 1259380); also: nearly all actives have a fitted effect of over 30% in size
Summary of the method: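 Steps: plate ER-beta-UAS-bla HEK293T cells, rest 6 hr; add compounds in DMSO; incubate 16 hr at 37C, 5% CO2; add FRET substrate 2 hr; add CellTiter-Glo, wait 30 min at room temperature; read luminescence.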

[14] = qHTS assay to identify small molecule antagonists of the estrogen receptor beta (ER-beta) signaling pathway - cell viability counter screen (AID 1259382);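 also: HEK293T cells carrying ER-beta-UAS-bla reporter stimulated with estradiol; series mostly up to about 92 µM; nearly all actives have a fitted effect of over 55% in size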
Summary of the method: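 Viability is scored by CellTiter-Glo luminescence (30 min, room temperature) in ER-beta-UAS-bla HEK293T wells already read for reporter fluorescence. Compound exposure lasts 16 hr at 37C alongside 1nM 17-beta-estradiol in charcoal-stripped serum medium.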

[15] = qHTS assay to identify small molecule agonists or antagonists of the thyroid stimulating hormone receptor (TSHR) signaling pathway - wild type cell line counter screen (AID 1259384; calls by dose curve)
Summary of the method: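 Counter screen in untransfected Hek293: compounds (15-point titration, triplicate) plus phosphodiesterase inhibitor Ro20-1724 added after 18 h plating; 30 min RT. Intracellular cAMP via competitive d2/cryptate immunoassay, 1 h incubation.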

[16] = molecular target: Thyrotropin receptor (Homo sapiens) (UniProt P16473); test: qHTS assay to identify small molecule antagonists of the thyroid stimulating hormone receptor (TSHR) signaling pathway (AID 1259385; calls by dose curve; also: nearly all actives have a fitted effect of over 20% in size)
Summary of the method: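 Antagonist mode: compound-treated TSHR-expressing HEK293 cells were stimulated with 1.5 ng/mL TSH (final) in presence of Ro20-1724 for 30 min at RT. HTRF cAMP detection after 1 h; each compound tested at 15 concentrations, triplicate.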

[17] = qHTS assay to identify small molecule agonists of the estrogen receptor alpha (ER-alpha) signaling pathway in the presence of an antagonist - cell viability counter screen (AID 1259386);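 also: series mostly up to about 92 µM; cells exposed to compounds for 22 h at 37 °C before the viability read; nearly all actives have a fitted effect of over 30% in size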
Summary of the method: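 In this counter screen, compound effects on VM7Luc4E2 viability were tested in the presence of the antagonist ICI-182,780 at 10.0nM final. Compounds were dosed at 15 concentrations, exposure lasted 22hr, and the CellTiter-Fluor signal was read.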

[18] = qHTS assay to identify small molecule antagonists of the androgen receptor (AR) signaling pathway using the MDA cell line in the presence of 0.5 nM R1881 - cell viability counter screen (AID 1259242); also: nearly all actives have a fitted effect of over 45% in size
Summary of the method: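 qHTS format. MDA-kb2 (MMTV-luc, AR/GR responsive) + cpd + 0.5 nM R1881 final, 16 hr 37C/0% CO2 → CellTiter-Fluor 30 min → fluorescence intensity.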

Measured: Potency

Chain of Estrogen receptor beta (Homo sapiens) (Q92731 whole entry, looked up): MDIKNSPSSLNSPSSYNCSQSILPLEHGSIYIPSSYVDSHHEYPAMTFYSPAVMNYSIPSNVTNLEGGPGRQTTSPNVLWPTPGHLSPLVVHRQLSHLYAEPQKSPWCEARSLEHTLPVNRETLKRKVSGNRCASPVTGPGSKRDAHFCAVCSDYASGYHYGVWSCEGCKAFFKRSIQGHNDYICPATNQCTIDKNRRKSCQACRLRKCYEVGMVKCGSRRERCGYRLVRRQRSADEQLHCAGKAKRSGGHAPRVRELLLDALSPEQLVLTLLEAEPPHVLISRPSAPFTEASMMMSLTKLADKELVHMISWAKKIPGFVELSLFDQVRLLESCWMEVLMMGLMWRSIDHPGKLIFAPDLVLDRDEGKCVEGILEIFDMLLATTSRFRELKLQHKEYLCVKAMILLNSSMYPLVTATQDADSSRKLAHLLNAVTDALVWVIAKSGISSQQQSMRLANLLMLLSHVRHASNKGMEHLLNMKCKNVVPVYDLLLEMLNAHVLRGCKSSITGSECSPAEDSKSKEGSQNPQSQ
Chain of Thyrotropin receptor (Homo sapiens) (P16473 whole entry, looked up): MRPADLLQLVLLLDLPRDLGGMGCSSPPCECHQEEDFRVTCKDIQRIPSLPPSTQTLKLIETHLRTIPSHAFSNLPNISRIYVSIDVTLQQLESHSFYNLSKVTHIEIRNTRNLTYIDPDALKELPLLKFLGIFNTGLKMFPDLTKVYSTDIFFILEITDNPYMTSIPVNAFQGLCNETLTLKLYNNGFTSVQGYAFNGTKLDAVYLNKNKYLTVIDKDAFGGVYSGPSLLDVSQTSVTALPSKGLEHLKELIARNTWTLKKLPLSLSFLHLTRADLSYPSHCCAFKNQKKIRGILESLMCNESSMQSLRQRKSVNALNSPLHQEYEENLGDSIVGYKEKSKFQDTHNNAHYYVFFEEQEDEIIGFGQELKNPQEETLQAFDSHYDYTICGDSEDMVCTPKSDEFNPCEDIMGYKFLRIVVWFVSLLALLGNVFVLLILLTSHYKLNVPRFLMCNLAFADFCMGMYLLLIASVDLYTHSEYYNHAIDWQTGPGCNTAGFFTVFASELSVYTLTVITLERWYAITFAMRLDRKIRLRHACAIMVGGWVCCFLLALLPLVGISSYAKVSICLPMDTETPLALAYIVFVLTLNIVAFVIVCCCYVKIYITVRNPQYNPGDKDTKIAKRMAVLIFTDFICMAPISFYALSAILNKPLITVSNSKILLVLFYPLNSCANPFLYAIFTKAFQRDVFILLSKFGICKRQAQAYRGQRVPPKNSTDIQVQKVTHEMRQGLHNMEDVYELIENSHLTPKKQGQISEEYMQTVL
Chain of Androgen receptor (Homo sapiens) (P10275 whole entry, looked up): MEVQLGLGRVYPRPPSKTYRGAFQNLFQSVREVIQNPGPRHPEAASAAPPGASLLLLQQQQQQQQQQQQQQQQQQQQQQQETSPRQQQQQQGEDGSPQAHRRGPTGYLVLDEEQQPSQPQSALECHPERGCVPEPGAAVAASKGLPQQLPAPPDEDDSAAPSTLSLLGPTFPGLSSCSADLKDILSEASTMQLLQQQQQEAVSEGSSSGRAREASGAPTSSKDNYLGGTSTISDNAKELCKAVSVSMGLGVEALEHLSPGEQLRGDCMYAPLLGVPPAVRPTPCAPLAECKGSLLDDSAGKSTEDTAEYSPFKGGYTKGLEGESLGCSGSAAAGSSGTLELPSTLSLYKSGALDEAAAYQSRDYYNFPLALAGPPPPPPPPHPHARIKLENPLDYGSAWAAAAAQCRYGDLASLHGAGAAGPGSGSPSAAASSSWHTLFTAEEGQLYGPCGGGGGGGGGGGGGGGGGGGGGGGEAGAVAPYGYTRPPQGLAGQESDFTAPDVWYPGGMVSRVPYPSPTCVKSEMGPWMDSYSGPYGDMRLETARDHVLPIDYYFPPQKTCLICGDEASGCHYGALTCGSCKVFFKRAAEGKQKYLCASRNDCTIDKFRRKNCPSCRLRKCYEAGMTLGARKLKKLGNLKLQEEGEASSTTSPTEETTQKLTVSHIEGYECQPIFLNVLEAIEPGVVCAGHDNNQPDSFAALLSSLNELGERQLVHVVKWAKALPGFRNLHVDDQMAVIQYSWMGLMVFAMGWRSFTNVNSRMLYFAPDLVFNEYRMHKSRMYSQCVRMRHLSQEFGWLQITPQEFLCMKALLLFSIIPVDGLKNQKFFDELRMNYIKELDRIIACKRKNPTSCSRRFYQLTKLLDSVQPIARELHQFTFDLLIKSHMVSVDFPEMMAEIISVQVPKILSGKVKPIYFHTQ
Chain of Estrogen receptor (Homo sapiens) (P03372 whole entry, looked up): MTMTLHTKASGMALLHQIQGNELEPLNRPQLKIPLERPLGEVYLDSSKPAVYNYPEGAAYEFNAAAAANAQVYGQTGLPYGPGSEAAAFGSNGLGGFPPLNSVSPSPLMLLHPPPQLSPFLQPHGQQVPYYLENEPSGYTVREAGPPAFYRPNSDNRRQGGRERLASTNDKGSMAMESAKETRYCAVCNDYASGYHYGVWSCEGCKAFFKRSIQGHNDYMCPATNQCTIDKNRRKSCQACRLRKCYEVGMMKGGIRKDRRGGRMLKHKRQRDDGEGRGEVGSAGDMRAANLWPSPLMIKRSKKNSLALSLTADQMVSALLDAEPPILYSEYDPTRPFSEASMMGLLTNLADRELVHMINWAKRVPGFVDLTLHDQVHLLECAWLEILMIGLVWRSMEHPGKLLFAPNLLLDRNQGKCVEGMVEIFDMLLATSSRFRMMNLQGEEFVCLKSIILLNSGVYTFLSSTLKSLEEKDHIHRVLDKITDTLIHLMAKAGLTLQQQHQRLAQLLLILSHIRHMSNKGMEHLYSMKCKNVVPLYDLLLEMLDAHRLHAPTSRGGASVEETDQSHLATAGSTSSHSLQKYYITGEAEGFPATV

CS(=O)(=O)O
not listed: [18]
inactive: all other assays above

CC/C=C\CC/C=C/CO
not listed: [2] | [3] | [9] | [10] | [11] | [15] | [16]
inactive: all other assays above

COC(=O)CC(C)=O
not listed: [2] | [3] | [8]
inactive: all other assays above

CCCCCCCCCCCC
not listed: [2] | [3] | [9] | [10] | [11]
inactive: all other assays above

CCCCCCCCS(=O)(=O)Cl
not listed: [2] | [3] | [11]
inactive: all other assays above

C[C@H]1C[C@@H](O)CC(C)(C)C1
not listed: [2] | [3] | [4] | [8]
inactive: all other assays above

FC(F)OC(Cl)C(F)(F)F (stereo not drawn)
not listed: [2] | [3] | [9] | [15] | [16]
inactive: all other assays above
